# The full list was thinned out, with the strongest signals kept by preference.
# Tested on: Fuc(a1-4)GlcNAc
# Assay: glycan array binding signal (z-score within array); higher = stronger binding
# Settings: glycan notation: IUPAC condensed, linker removed
# Summary of the method: (§1)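 Negative Z-scores can be read as non-binding. The Z-score is calculated within each array and then averaged across arrays of one protein sequence at different concentrations or buffers and across linkers. Arrays, 3228 in all, were curated from the Consortium for Functional Glycomics database and kept only where the protein sequence was available.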
row,Substance,glycan array binding signal (z-score)
1,"BambL (Burhholderia ambifaria), Q0B4G1",6.86
2,AgI/IIC123-GFP (Streptococcus mutans),6.16
3,AgI/II Vhelical-GFP (Streptococcus mutans),19.1

# Tested on: Fuc(b1-3)GlcNAc
# Assay: as above
# Settings: glycan notation: IUPAC condensed, linker removed
# Summary of the method: as §1
row,Substance,glycan array binding signal (z-score)
1,"BambL (Burhholderia ambifaria), Q0B4G1",4.1
2,"Wza (Escherichia coli), P0A930",1.51
3,LcI (Legionella pneumophila),0.056
4,AgI/II Vhelical-GFP (Streptococcus mutans),-0.193
5,Actinohivin (Actinomycete K97),-0.17

# Tested on: Gal(a1-3)Gal(b1-3)GlcNAc(b1-2)Man
# Assay: as above
# Settings: glycan notation: IUPAC condensed, linker removed
# Summary of the method: as §1
row,Substance,glycan array binding signal (z-score)
1,Epa22,-0.377
2,AgI/II Vhelical-GFP (Streptococcus mutans),-0.049
3,Actinohivin (Actinomycete K97),0.041
